This note sets out measurements from PubChem BioAssay (NCI).

What all share (assay): NCI-60 one-dose screen, 48 h (100 = growth as untreated, 0 = no growth, -100 = all killed)
Holding throughout (conditions): 10 µM unless noted

Test [1] relates to HCT-15 colon.
Test [2] concerns HT29 colon.
Test [3] deals with SNB-75 CNS.
Test [4] relates to SNB-19 CNS.
In test [5] the test system is U251 CNS.
Test [6] deals with PC-3 prostate.
For test [7], the system named is SK-MEL-5 melanoma.
In test [8] the test system is UACC-62 melanoma.
For test [9], the system named is LOX IMVI melanoma.
Test [10] concerns SK-MEL-28 melanoma.
In test [11] the test system is SK-MEL-2 melanoma.
Test [12] concerns EKVX NSCLC.
Test [13] concerns SN12C renal.
Test [14] has as its system UO-31 renal.
The test system of test [15] is TK-10 renal.
The subject of test [16] is ACHN renal.
For test [17], the system named is CAKI-1 renal.
Test [18] relates to A498 renal.
Test [19] deals with CCRF-CEM leukemia.
In test [20] the test system is MOLT-4 leukemia.

Structures are written as SMILES. This is part of a sample that, as a whole, favours compounds with a hit. Of some 83,000 tested, about 20% had one in any assay.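 Single-concentration screen, 48 h exposure, 96-well plates. Endpoint: percent growth. Below 10 = active.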 Unmarked numbers belong to inactive results. Activity calls are given as the source filed them.

As to `CN1CCN(C(=O)c2ccc(NC(=O)Nc3ccc(-c4nc(N5CCOCC5)c5cccn5n4)cc3)cc2)CC1`, the growth in test [1] is 13.2%; in [2], 5.74% (active); in [3] it was -37.7% (active); in [4], 3.27% (active); in test [5], 3.91% (active); in test [6], 5.5% (active). Besides, the growth in [7] is -61.6% (active); in test [8], -41.3% (active); in test [9] it was -3.2% (active); in [10], -18.4% (active); in [11] it was -8.25% (active); in test [12], -22.8% (active). The growth in [13] was 5.33% (active); in test [14], -14.6% (active); in [15], -23.5% (active); in test [16] it was -6.03% (active); in test [17], 15.3%; in test [18], -51.5% (active). Further, the growth in [19] is 16.9%; in test [20] it was 0.147% (active).

In the case of `COc1cc(-c2nc(SCC(C)C)nc(Nc3cccc4ccccc34)c2C#N)cc(OC)c1OC`, the growth in test [1] was 74.3%; in test [2], 89.9%; in test [3], 94.3%; in test [4], 106%; in [5] it was 59.1%; in test [6], 57.1%. In addition, the growth in test [7] was 95.5%; in [8], 86.5%; in test [9], 103%; in test [10], 110%; in [11], 107%; in test [12] it was 98.7%. For the same molecule, the growth in [13] is 92.6%; in test [14] it was 67.9%; in [15] it was 128%; in test [16], 98.4%; in [17] it was 68.5%; in test [18] it was 74.3%. The values for the growth in [19] and in [20] were 75% and 64.3%, respectively.

For `Cc1ccc2c3c(c(=O)[nH]c2c1)C1(C(C#N)=C(N)O3)c2cc(Br)ccc2-c2ccc(Br)cc21`, the growth was 11.4% in [1]; -14.7% (active) in test [2]; -26.8% (active) in test [3]; -30% (active) in [4]; -66.4% (active) in test [5]; -30.2% (active) in test [6]. The growth in test [7] is 61.4%; in test [8] it was 40.1%; in test [9], 2.99% (active); in test [10], 48.7%; in test [11], 32.6%; in test [12] it was -32.9% (active). For the same molecule, the growth in [13] was -32.3% (active); in [14], -62.3% (active); in [15], -36.2% (active); in test [16], -15.8% (active); in [17], -64.3% (active); in test [18], -18.8% (active). The growth in test [19] was 32.6%; in test [20], 21.3%.

For the molecule `COc1ccc(/C=C2\COc3ccc(O)c(O)c3C2=O)cc1`, the growth is -19.4% (active) in test [1]; 42.6% in test [2]; 44.4% in test [3]; 42% in [4]; 12.8% in test [5]; 17.7% in test [6]. Further, the growth in test [7] is -1.8% (active); in test [8] it was 4.68% (active); in test [9] it was -63.9% (active); in test [10], 57.4%; in test [11], 57.4%; in [12] it was 48%. The growth was -39.1% (active) in test [13]; -86.3% (active) in test [14]; 7.43% (active) in test [15]; -42% (active) in test [16]; 2.2% (active) in test [17]; 24.4% in test [18]. Moreover, the growth in [19] was 7.73% (active); in test [20], 3.83% (active).

On to `CCCCCCNC(=O)Oc1ccc(/C(=C(/C)Cc2ccc(OC)cc2)c2ccc(OCCCN(C)C)cc2)cc1`, for which the growth in test [1] was -6.62% (active); in test [2], -55.9% (active); in test [3], 65.9%; in test [4], 45.7%; in test [5], -46.7% (active); in test [6] it was 24.3%. The growth in [7] was 6.74% (active); in test [8] it was -25.1% (active); in test [9] it was -60.5% (active); in test [10], -43.5% (active); in test [11] it was 26.9%; in test [12] it was 83%. The growth in [13] is 45.8%; in [14] it was 0.897% (active); in test [15] it was 51.3%; in [16] it was 37%; in [17] it was 44.5%; in [18], 97.3%. Further, the growth is -2.26% (active) in test [19] and -12.3% (active) in test [20].

Take `O=C1/C(=C\c2cn(-c3ccccc3)nc2-c2ccc(-c3cccs3)cc2)CCc2ccccc21`: the growth in test [1] is 37.8%; in [2], 29.5%; in test [3] it was 45.8%; in test [4] it was 61%; in test [5] it was 66.2%; in [6], 78.1%. In addition, the growth in [7] was 66%; in [8], 47.7%; in test [9] it was 56.9%; in [10] it was 68.8%; in [11], 70.4%; in test [12], 68.5%. Besides, the growth was 66.8% in test [13]; 54.2% in test [14]; 101% in test [15]; 79.5% in [16]; 41.2% in [17]; 10.3% in test [18]. Besides, the growth in test [19] was 48%; in [20], 49.1%.

`CCOC(=O)/C=C1\S/C(=N\Nc2cc(=O)[nH]c3ccc(Cl)cc23)N(c2ccccc2)C1=O`: the growth in test [1] is 74.5%; in test [2] it was 102%; in [3] it was 87.5%; in [4], 90.6%; in [5], 89.9%; in test [6] it was 85.4%. Further, the growth was 98.9% in [7]; 89.4% in test [8]; 84.4% in test [9]; 101% in [10]; 105% in test [11]; 100% in test [12]. The growth is 93.1% in test [13]; 75.2% in test [14]; 107% in test [15]; 91.6% in [16]; 83.3% in [17]; 115% in test [18]. The growth was 3.19% (active) in test [19] and 21% in [20].
